MCF10A rerep – induces DNA re-replication in MCF 10a normal breast cells; 2.9% of 350,000 active; Potency, µM (top dose mostly 46.1 µM), for inactives: top-dose activity, positive = re-replication, usual class: activators; MCF 10A DNA re-replication, Hoechst nuclear intensity, 48 h; AID 624296; also: potency is read from the fitted curve at half-maximal effect; % of control where 0% means no effect; nearly all actives have a fitted effect of over 50% in size
Vif-APOBEC3G blk – Vif-A3G binding inhibition; HeLa A3G-eYFP + Vif (tagged APOBEC3G with the HIV-1 protein that degrades it), YFP fluorescence, overnight; 0.076% of 410,000 active; Potency, µM (titrated, usually from 46.1 µM), for the others: at the top dose activity, negative = active, usual class: inhibitors; also: potency is read from the fitted curve at half-maximal effect; % is scaled to controls: 0 for no effect and ±100 for the full control effect; nearly all actives have a fitted effect of over 60% in size
Target sequence (Q9HC16 whole entry, looked up): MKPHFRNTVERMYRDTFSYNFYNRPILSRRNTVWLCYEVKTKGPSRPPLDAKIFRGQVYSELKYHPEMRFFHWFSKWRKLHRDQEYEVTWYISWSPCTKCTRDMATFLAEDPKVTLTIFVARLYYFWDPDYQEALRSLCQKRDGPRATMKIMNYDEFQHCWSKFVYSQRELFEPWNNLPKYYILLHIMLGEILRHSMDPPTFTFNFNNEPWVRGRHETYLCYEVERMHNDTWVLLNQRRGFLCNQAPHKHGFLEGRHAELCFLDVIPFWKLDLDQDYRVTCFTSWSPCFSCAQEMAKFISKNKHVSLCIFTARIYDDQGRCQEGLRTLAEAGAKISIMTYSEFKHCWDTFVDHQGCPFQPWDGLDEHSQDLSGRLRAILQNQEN
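Read-out is eYFP fluorescence (Ex 488/Em 500-530) from Vif-expressing HeLa A3G-eYFP cells; more signal means A3G escaped Vif-mediated degradation. Cells plated overnight, compound pinned in, incubated overnight at 37 deg C.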
IL-1B inflam inh – inhibitors of inflammasome signaling (IL-1 beta secretion); THP-1 LPS/ATP IL-1B secretion, AlphaLISA, 16 h; stronger effect = lower value; AID 743279; activity change, % at 57.5 µM; 4.7% of 360,000 active; in the data active = activity change below about -50%; inconclusive = mostly about -30% to -49%; also: % is scaled to controls: 0 for no effect and ±100 for the full control effect
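Secreted IL-1B measured by AlphaLISA bead assay after 16 h compound exposure of THP-1 cells; compounds (final up to 57.5 uM) added 1 h before LPS (250 ng/mL) and ATP (1.25 mM) stimulation; lower signal means less secretion.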
SW480 rereplic – induces DNA re-replication in SW480 colon adenocarcinoma cells | SW480 DNA re-replication, Hoechst DNA content imaging, 48 h | Potency, µM (top dose mostly 46.1 µM), inactives show at the top dose re-replication activation, hits mostly activators | AID 624297 | 1.8% of 340,000 active; also: potency is read from the fitted curve at half-maximal effect; % of control where 0% means no effect; nearly all actives have a fitted effect of over 55% in size
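250 cells/well; 23 nL cpd via pin tool; 48 hr, 37 C, 5% CO2; Hoechst 40 min; imager read of total nuclear intensity, ex 405/em 500-530 nm.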
Giardia kill – kills Giardia lamblia. activity change, % at 7.66 µM, hits read low. Giardia lamblia trophozoite viability. 0.15% of 340,000 active; in the data active = activity change below about -80%; inconclusive = between about -30% and that limit;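 also: parasites exposed to compound for two days anaerobically before the ATP read; % is scaled to controls: 0 for no effect and ±100 for the full control effect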
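Viability, read as ATP luminescence: trophozoites at 100 cells/well, compound added, 48 hrs anaerobic at 37 deg C, then 15-30 min room-temperature development before reading.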
Vif-APOBEC3F blk – blocks the Vif interaction with APOBEC3F. HeLa A3F-eYFP + Vif (tagged APOBEC3F with the HIV-1 protein that degrades it), YFP fluorescence increase. 0.2% of 390,000 active. Potency, µM (series often up to 46.1 µM), without a hit: top-dose activity, negative = active; also: potency is read from the fitted curve at half-maximal effect; % of control where 0% means no effect; nearly all actives have a fitted effect of over 65% in size
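HeLa cells stably expressing A3F-eYFP plus Vif, plated and incubated overnight at 37 deg C, then exposed to compounds overnight at 37 deg C. Blocked degradation read as raised yellow fluorescence (Ex 488/Em 500-530).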
* marks the source's active call; other numbers are inactive results; ? = inconclusive; . = no result shown; [ ] = remark or other dose. The list is not random: actives were taken first. Their share in the collection is about 6.9%. Unless noted, calls follow the shape of the dose curve; as a rule, active = well fitted curve in the direction sought with a large enough effect; inconclusive = small, poorly fitted or top-dose-only effect, or another doubt; inactive = no such curve, though single readings can be large; an effect the other way counts as inactive or inconclusive.

SMILES	MCF10A rerep	Vif-APOBEC3G blk	IL-1B inflam inh	SW480 rereplic	Giardia kill	Vif-APOBEC3F blk
COc1cc(/C=C(/C#N)C(=O)NC(C)c2ccccc2)cc(OC)c1O (configuration not stated)	-38.4%	?	-2.1	-4.0%	6.8	?
COc1ccccc1N(C)S(=O)(=O)c1ccc(C(=O)N(C)Cc2cccc(OC)c2OC)cc1	.	2.2%	-6.3	.	.	0.9%
Clc1ccc(-n2ncc3c(NCC4CCCO4)ncnc32)cc1 (configuration not stated)	?	-25.8%	-13.8	18.4µM*	-18.2	-3.0%
COc1ccc(Nc2ncc(C(=O)Nc3ccc(F)cc3F)c3ccccc23)cc1	.	-13.9%	.	.	.	-7.7%
COc1cccc(C(=O)c2c[nH]c(C(=O)NCc3cccnc3)c2)c1	?	-3.7%	-25.7	-11.2%	-8.7	7.4%
NS(=O)(=O)c1ccc(NC(=O)COC(=O)C2(c3ccccc3F)CCCC2)cc1	11.3%	3.2%	-62.5*	1.7%	-10.2	-5.2%
COc1ccccc1NC(=O)NCc1ccco1	-8.8%	0.6%	-67.9*	?	18.6	-7.0%
CCC(c1nnnn1C(C)(C)C)N1CCN(C2CCCC2)CC1 (configuration not stated)	-15.8%	0.1%	1.2	1.1%	13.0	1.8%
COc1ccccc1Cn1cc(C(=O)c2ccc(C)cc2)c(=O)c2cc3c(cc21)OCCO3	.	-3.3%	.	.	.	4.1%
CCc1nnc(NC(=O)CSc2nccn2Cc2ccccc2)s1	.	1.5%	.	.	.	0.1%
CCOc1cc(-c2nnc(SCC(=O)NCc3ccccc3)nc2-c2ccc(OC)c(OCC)c2)ccc1OC	.	?	.	.	.	-6.0%
COc1ccc(CCNC(=O)c2ccc3c(c2)c(C)c(C)n3Cc2ccccc2)c(OC)c1OC	.	-0.2%	.	.	.	-0.6%
O=S(=O)(NCC(Nc1ccc(Cl)cc1)c1ccccc1)c1ccc(Cl)cc1 (configuration not stated)	3.26µM*	-11.3%	-11.3	?	26.3	-18.2%
O=C(Nc1ccc(N2CCN(C(=O)c3ccccc3)CC2)c(Cl)c1)c1ccco1	?	4.7%	-79.5*	-0.8%	-3.0	-1.9%
O=C1C=CC(=Nc2ccc3c(c2)Cc2cc(F)ccc2-3)O1	1.0%	-7.2%	-12.3	?	-19.5	-6.1%
Cc1nc2c(c(C)nn2-c2ccccc2)c(C)c1CCC(=O)Nc1ccccc1	.	1.2%	.	.	.	-11.8%
Cc1ccc(CSCCNS(=O)(=O)c2ccc([N+](=O)[O-])cc2)cc1	6.3%	2.3%	-61.1*	4.8%	2.3	2.4%
N#Cc1c(-n2ncnc2-c2ccc(F)cc2)sc2c1CCCCC2	.	-0.1%	.	.	.	4.7%
Cc1cc(N2CCOCC2)ccc1/C=C\[N+](=O)[O-]	18.4µM*	-27.9%	-222.5*	5.8µM*	-3.8	-22.7%
COc1ccc(NC(=O)CN(C)C(=O)CNC(=O)c2ccc3ccccc3c2)cc1	11.5%	0.9%	45.6	5.6%	4.5	4.1%
CCOC(=O)c1cc2c(=O)n3ccccc3nc2n(C(C)C)c1=NC(=O)c1ccco1	7.31µM*	-1.0%	-0.3	7.31µM*	7.1	-2.2%
COc1ccc(Cl)cc1NC(=O)c1cc(S(=O)(=O)N(C)Cc2ccccc2)ccc1F	.	1.3%	.	.	.	0.8%
Cc1ccc(NC(=O)C(Cc2ccccc2)n2cccc2)c(C)c1 (configuration not stated)	.	3.6%	.	.	.	-1.2%
NCc1ccccc1Sc1ccccc1CO	1.2%	.	.	0.7%	.	.
Cn1ncc2c(Nc3cccc(C#N)c3)ncnc21	.	-1.1%	.	.	.	1.8%
SMILES	MCF10A rerep	Vif-APOBEC3G blk	IL-1B inflam inh	SW480 rereplic	Giardia kill	Vif-APOBEC3F blk
Cc1cccc(C2=NN(c3ccc(Br)cc3)[C@@H](C(=O)N3CCOC3=O)[C@@H]2c2ccc(Cl)cc2)c1	?	-2.8%	-15.5	8.2µM*	-23.5	1.3%
O=C(c1ccc2c(c1)OCO2)N1CCN(c2cccc(C(F)(F)F)c2)CC1	11.6µM*	-29.7%	-15.8	?	-9.8	-1.1%
O=C(CCCCCN1C(=O)c2cccc3cccc(c23)C1=O)NC1CCS(=O)(=O)C1 (configuration not stated)	-2.3%	1.6%	-14.5	18.4µM*	3.9	-6.9%
Oc1ccc(C[C@H]2CN([C@@H](Cc3ccc(O)cc3)CN3CCC[C@@H]3CN3C(=S)NC[C@@H]3Cc3ccccc3)C(=S)N2CC2CCCCCC2)cc1	.	-7.4%	-51.2*	.	.	.
O=C(Cn1cc(SCc2ccc(Cl)cc2)c2ccccc21)N1CCCC1	.	-0.1%	.	.	.	2.1%
CNc1c(Cl)cc(C=O)cc1Cl	.	-2.5%	.	.	.	.
O=[N+]([O-])c1c(Nc2ccc(O)cc2)cc(Cl)c2nonc12	-8.3%	?	-101.5*	-15.7%	9.0	1.7%
CC(C)(C)CC(C)(C)N=C1Nc2ccc([N+](=O)[O-])cc2N[C@]12C[C@H]1CCCC(=O)N3CC[C@@H](C2)[C@@H]13	.	-8.4%	.	.	.	.
CCN(CC)c1ccc(/C=N/NC(=O)c2cccc(S(=O)(=O)Nc3ccccc3OC)c2)c(O)c1	?	-21.0%	97.6	?	11.7	-20.3%
O=C(/C=C/c1ccccc1)NC(NC(=S)Nc1ccc(Cl)cc1)C(Cl)(Cl)Cl (configuration not stated)	16.4µM*	0.0%	?	?	25.5	-3.0%
Cc1ccc(NC(=O)c2cccc(-n3cnnn3)c2)cc1Cl	?	-7.2%	0.0	0.651µM*	16.8	5.5%
COc1cccc(C2CC(c3cccc(NS(C)(=O)=O)c3)=NN2C(=O)c2ccccc2)c1OC (configuration not stated)	12.8%	1.7%	-1.6	?	9.9	-16.1%
CCS(=O)(=O)Nc1cccc(C2=NN(S(C)(=O)=O)C(c3ccccc3)C2)c1 (configuration not stated)	-17.4%	?	57.3	-6.0%	-3.8	?
CCS(=O)(=O)N1CC(=O)N(c2cc(Cl)ccc2C)C(C)(C(=O)NC2CCCCCC2)C1 (configuration not stated)	.	2.2%	.	.	.	0.0%
Cc1ccc(S(=O)(=O)C(CNC(=O)COc2ccccc2)c2ccco2)cc1 (configuration not stated)	.	6.2%	.	.	.	9.3%
O=C(CN1CCN(C(=O)C2CCN(C(=O)/C=C/c3ccccc3)CC2)CC1)Nc1ccc(F)cc1	5.9%	-1.3%	-83.4*	1.8%	?	-4.2%
CC(C)CNC(=O)c1cccc(NC(=O)c2ccc(Cl)c([N+](=O)[O-])c2)c1	?	0.7%	-111.6*	6.8%	-1.7	0.0%
O=C(Cn1c(=O)n(Cc2ccc3c(c2)OCO3)c(=O)c2ccccc21)Nc1cccc(Cl)c1	.	1.9%	.	.	.	2.9%
CN(C)/C=C/C(=O)c1cccc(Cl)c1	5.8µM*	0.6%	?	-0.3%	-3.2	4.4%
CC(C)NC(=O)c1cc(C2CCCCN2C(=O)OCCF)on1 (configuration not stated)	.	-2.2%	-67.1*	.	.	.
CCN(CC)CCNC(=O)CSc1c2c(nc3cc(Cl)ccc13)CCCC2	?	?	-104.4*	?	5.3	-1.6%
CCN(CC)c1ccc(NC(=O)c2cc(OC)cc(OC)c2)c(C)c1	2.06µM*	?	6.6	4.61µM*	-2.2	0.6%

Screens deposited in PubChem BioAssay by National Center for Advancing Translational Sciences (NCATS).
